Here are results for 37 compounds from PubChem BioAssay (NCATS).

Records with an inconclusive call do not appear. Values without a mark were called inactive. The source made the active and inactive calls. Calls come from the whole dose curve.
% is set by controls: 0 for no effect and ±100 for the full control effect.

This test is described as follows: Primary qHTS for Huh7 cytotoxicity: counterscreen for inhibitors of MERS-S pseudotyped particle cell entry (AID 1479147). To be noted: cell viability read-out; series mostly up to 57.1 µM; activity change, negative = cytotoxicity: at the top concentration. (In general: In qHTS, concentration-response curves come from the screen itself.)
Turning to `O=C1CCC(N2C(=O)c3ccccc3C2=O)C(=O)N1` (configuration not stated), the outcome was inactive.
Still for that read-out and setting: the value for `O=C1NC(c2ccccc2)(c2ccccc2)C(=O)N1COP(=O)(O)O` was “inactive”.
As to `CC[C@@H](CO)NCCN[C@@H](CC)CO`, the “activity change, negative = cytotoxicity” value is 3.03%.
In the case of `CCC1(c2ccccc2)C(=O)NCNC1=O`, the outcome was inactive.
`CO/N=C(\C(=O)N[C@@H]1C(=O)N2C(C(=O)O)=C(CSc3nc(=O)c(O)nn3C)CS[C@H]12)c1csc(N)n1`: the result was inactive.
Regarding `CO/N=C1\CN(c2nc3c(cc2F)c(=O)c(C(=O)O)cn3C2CC2)CC1CN` (configuration not stated), the outcome was inactive.
With `CC(C)NCC(O)c1ccc(O)c(O)c1` (configuration not stated), the outcome was inactive.
With `CN(C)CCc1c[nH]c2ccc(CS(=O)(=O)N3CCCC3)cc12`, the result was inactive.
`CC(=O)OCC(CCn1cnc2cnc(N)nc21)COC(C)=O`: the result was inactive.
Regarding `CN1C(CCl)Nc2cc(Cl)c(S(N)(=O)=O)cc2S1(=O)=O` (configuration not stated), the outcome was inactive.
Regarding `CC#C[C@]1(O)CC[C@H]2[C@@H]3CCC4=CC(=O)CCC4=C3[C@@H](c3ccc(N(C)C)cc3)C[C@@]21C`, the “activity change, negative = cytotoxicity” value was -9.76%.
With `CC(=O)Nc1nnc(S(N)(=O)=O)s1`, the outcome was inactive.
Consider `O=C(O)P(=O)(O)O`, for which the result was inactive.
The same measure, in the same setting: the value for `CCCc1nc2c(C)cc(-c3nc4ccccc4n3C)cc2n1Cc1ccc(-c2ccccc2C(=O)O)cc1` was “inactive”; that for `CC(C)(C)NC(=O)[C@@H]1CN(Cc2cccnc2)CCN1C[C@@H](O)C[C@@H](Cc1ccccc1)C(=O)N[C@H]1c2ccccc2C[C@H]1O` was “inactive”.
As to `O=C(O)COCCN1CCN(C(c2ccccc2)c2ccc(Cl)cc2)CC1` (configuration not stated), the “activity change, negative = cytotoxicity” value is 3.99%.
On to `N=c1nc(N2CCCCC2)cc(N)n1O`, for which the “activity change, negative = cytotoxicity” value is 2.93%.
With `Oc1cn2c(n1)Nc1ccc(Cl)c(Cl)c1C2`, the “outcome” value was “inactive [at 26.4 µM]”.
With `CN(C)/N=N/c1nc[nH]c1C(N)=O`, the result was inactive.
With `Clc1ccc(C(c2ccccc2Cl)C(Cl)Cl)cc1` (configuration not stated), the result was inactive.
Consider `O=C1NC(=O)C(c2ccccc2)(c2ccccc2)N1`, for which the outcome was inactive.
Turning to `Nc1nnc(-c2cccc(Cl)c2Cl)c(N)n1`, the outcome was inactive.
For the compound `CCCCNC(=O)NS(=O)(=O)c1ccc(C)cc1`, the “activity change, negative = cytotoxicity” value is -10%.
As to `CCn1cc(C(=O)O)c(=O)c2cc(F)c(N3CCNCC3)cc21`, the result was inactive.
`Nc1cc(-c2ccncc2)c[nH]c1=O`: the “activity change, negative = cytotoxicity” value was -5.96%.
For the compound `Cc1cccc(Nc2ccncc2S(=O)(=O)NC(=O)NC(C)C)c1`, the result was inactive.
Regarding `CC(C)c1nc(CN(C)C(=O)N[C@H](C(=O)N[C@@H](Cc2ccccc2)C[C@H](O)[C@H](Cc2ccccc2)NC(=O)OCc2cncs2)C(C)C)cs1`, the result was inactive.
As for `CCOC(=O)Nc1ccc2c(c1)N(C(=O)CCN1CCOCC1)c1ccccc1S2`, the “activity change, negative = cytotoxicity” value was 2.28%.
`CC(C)(C)NC(=O)[C@H]1CC[C@H]2[C@@H]3CC[C@H]4NC(=O)C=C[C@]4(C)[C@H]3CC[C@]12C`: the “activity change, negative = cytotoxicity” value was -7.71%.
On to `Cc1ccc(C)c(OCCCC(C)(C)C(=O)O)c1`, for which the result was inactive.
In the case of `CC(C)NCC(O)COc1cccc2[nH]ccc12` (configuration not stated), the “activity change, negative = cytotoxicity” value is 2.95%.
For `CN/C(=C\[N+](=O)[O-])NCCSCc1ccc(CN(C)C)o1`, the result was inactive.
Regarding `C=C(CC)C(=O)c1ccc(OCC(=O)O)c(Cl)c1Cl`, the result was inactive.
Same read-out and setting: the result for `O=c1n(CCCN2CCN(c3cccc(Cl)c3)CC2)nc2ccccn12` reads “inactive”.
On to `Nc1nc2c(ncn2COCCO)c(=O)[nH]1`, for which the “activity change, negative = cytotoxicity” value is -18.8%.
In the case of `NCCCC(O)(P(=O)(O)O)P(=O)(O)O`, the result was inactive.
Same read-out and setting: the value for `COCCCOc1cc(C[C@@H](C[C@H](N)[C@@H](O)C[C@H](C(=O)NCC(C)(C)C(N)=O)C(C)C)C(C)C)ccc1OC` was “inactive”.
